Here are results for 87 molecules from PubChem BioAssay AID1159606 (Sanford-Burnham Center for Chemical Genomics, 2016).

About 7,300 (2%) of roughly 360,000 compounds were called active. Many of the other results were omitted from the sample, so actives are more common in it than they were. Values without a mark were called inactive. Rule as the data show it: active = inhibition above about 50%; inactive = the rest.

A short description of the experiment: blockers of TWEAK-induced Fn14 reporter activity – luciferase reporter cells, uHTS, primary screen (AID 1159606). As to conditions: TWEAK-stimulated Fn14 reporter cells, luciferase luminescence, 8 h; at 10 µM; hits give high values.
Regarding `CCCCCCCCCCOC(=O)Cn1c(COc2ccc(C)cc2)[n+](C)c2ccccc21`, the inhibition was 76.3% (active).
The value for `CN1CCC(N(C)S(=O)(=O)c2ccc(NC(=O)c3cccc(C#N)c3)cc2)CC1` was 5.91%.
In the case of `COc1ccc(CN(Cc2ccco2)S(=O)(=O)c2ccc(S(=O)(=O)N3CCCC3)cc2)cc1` it was -30.2%; in that of `Cn1cc(C2OC(=O)c3ccccc32)c2ccccc21` (configuration not stated), 38.7%; in that of `Cc1cc(S(=O)(=O)N2CCOCC2)ccc1OCC(=O)N1CCOCC1`, 3.41%.
`CCCCOC(=O)Nc1sc2nc(C)cc(C)c2c1-n1cccc1`: the inhibition was 0.84%.
On to `Cc1ccc(C)c(Cn2nnc3c(=O)[nH]c(C(=O)Nc4ccc(F)cc4)nc32)c1`, for which the inhibition was -5.18%.
For `Cn1c(=O)c2cc(NC(=O)NCCc3cccs3)ccc2n1Cc1cccc(C(F)(F)F)c1`, the inhibition was 4.52%.
For `CC(=O)Nc1ccc(NC(=O)C(C)OC(=O)c2ccccc2C(=O)c2ccc(Cl)c([N+](=O)[O-])c2)cc1` (configuration not stated), the inhibition is 95.7% (active).
Turning to `COc1ccc(C)cc1S(=O)(=O)N(CC(=O)Nc1cccc([N+](=O)[O-])c1)c1ccc(C)cc1`, the inhibition was 61.9% (active).
The value for `Cc1cccc(C)c1-n1nnnc1C1(C)CCC(=O)N1CCOc1ccccc1` (configuration not stated) was -0.09%; that for `CCNc1nc(N)nc(-c2cc(Cl)ccc2OC)n1` was -2.01%; that for `Cc1ccc(S(=O)(=O)n2oc(=O)c(C3CCCCC3)c2N)cc1` was 2.92%.
As for `COC(=O)C1=C(C(=O)OC)[C@@H]2N(C)c3ccccc3[C@@]23C[C@@H](C(=O)OC)N(C(C)=O)C3=N1`, the inhibition is -3.56%.
Consider `CCN1CCC2(CC1)N=C(c1ccc(F)cc1)C(=S)N2C(=O)c1ccc(C)cc1`, for which the inhibition was 42.7%.
With `CC1(C)C2CC[C@]3(C)C(CC=C4[C@@H]5C[C@@](C)(CO)CC[C@]5(C(=O)O)CC[C@]43C)[C@@]2(C)CC[C@@H]1O` (some centres not stated), the inhibition was -12.1%.
With `O=C(Cc1ncc(C(F)(F)F)cc1Cl)Nc1cccc(Br)c1`, the inhibition was 6.6%.
In the case of `COc1ccccc1/C=C/C=N/n1c(-c2ccc(Cl)cc2Cl)n[nH]c1=S` it was -13.9%.
Consider `COc1cccc(-c2nc3nc(C)cc(C)n3c2NC2CCCCC2)c1`, for which the inhibition was -20.7%.
Consider `COc1ccc(C(=O)n2nc(C)c(Br)c2C)cc1OC`, for which the inhibition was -7.65%.
The value for `NC(=O)COC(=O)c1sc2cc(F)ccc2c1Cl` was -16.4%; that for `Cn1c(=O)c2c(nc(Br)n2CCSc2nc3ccccc3o2)n(C)c1=O` was 7.06%; that for `Nc1nc(SCC(=O)N2CCN(S(=O)(=O)c3ccc(Cl)cc3)CC2)n[nH]1` was 4.55%.
As to `CCS(=O)(=O)c1ccc2c(c1)N(S(=O)(=O)c1ccccc1)CC(C(=O)O)O2` (configuration not stated), the inhibition is -19.1%.
Take `Cn1c(N2CCOCC2)c(C=O)c2ccccc21`: the inhibition is -2.19%.
`O=S(=O)(NCc1ccccn1)c1ccc(Br)s1`: the inhibition is -7.41%.
For `O=C(OC12CC3CC(CC(C3)C1)C2)c1ccc(NCc2cc(O)ccc2O)cc1`, the inhibition is 106% (active).
`CCCCNc1c(-c2ccc(OC)c(Sc3ccc(OC)cc3)c2)nc2ccc(Cl)cn12`: the inhibition was 5.14%.
As for `OCCC#Cc1ccc(N2C(c3ccsc3)=Cc3ccc(F)cc3C2c2c[nH]c3ccccc23)cc1` (configuration not stated), the inhibition was 11.2%.
Take `O=C(O)Cc1csc(NC(=O)CSc2nnnn2-c2ccc(O)cc2)n1`: the inhibition is 58.4% (active).
Turning to `Cc1ccc(NC(=O)CC2S/C(=N/N=C3\CCCc4ccccc43)NC2=O)cc1` (configuration not stated), the inhibition was 11.1%.
`CC(C)OC(=O)c1ccc(NCc2cc(O)ccc2O)cc1Cl`: the inhibition was 102% (active).
For `Cc1cccc(-n2c(SCC(N)=O)nc3c(c2=O)C2(CCCCC2)Cc2ccccc2-3)c1`, the inhibition is 54% (active).
On to `Cc1ccc(NS(=O)(=O)c2cc3c(cc2Br)NC(=O)CO3)cc1C`, for which the inhibition is 19.6%.
On to `O=C(Cn1cnc2cc([N+](=O)[O-])ccc2c1=O)NC(=O)NCc1ccccc1`, for which the inhibition is -1.13%.
The value for `CCCNS(=O)(=O)c1ccc(CCC(=O)NCc2cccnc2)cc1` was 6.9%; that for `CC(C)=CCCC1(C)C=Cc2c(ccc3c2[nH]c2cc(O)c(C)cc23)O1` (configuration not stated) was 67% (active).
As to `COC(=O)c1ccc(NS(=O)(=O)c2cc3c4c(c2)C(C)C(=O)N4CCC3)cc1` (configuration not stated), the inhibition is 9.82%.
For `O=C(CC[C@H]1O[C@@H](n2ccc(=O)[nH]c2=O)[C@H](O)[C@@H]1O)N[C@H](Cc1ccccc1)C(=O)NCc1ccco1`, the inhibition was 10.1%.
As for `C/C(=N/NC(=S)Nc1ccccc1)c1ccc2c(c1)OCO2`, the inhibition is -46.3%.
For `C/C(=N/NC(=O)CCc1ccccc1)c1ccco1`, the inhibition was -10.4%.
As to `CN(c1ccccc1)S(=O)(=O)c1cc(C(=O)Nc2nc3ccccc3[nH]2)ccc1Cl`, the inhibition was 78.9% (active).
For the molecule `N#Cc1ccc(OCC(=O)Nc2nc(-c3ccccn3)cs2)cc1`, the inhibition is -7.26%.
As for `Cc1ccc(-c2csc(NC(=O)C3=COCCO3)n2)cc1C`, the inhibition is 1.4%.
With `COC(=O)CCNc1ccc2c(c1)OCCO2`, the inhibition is 93.8% (active).
Take `COc1ccc(S(=O)(=O)N2CCCCC2)cc1C(=O)NC1CCS(=O)(=O)C1` (configuration not stated): the inhibition was 4.36%.
As for `O=C(Nc1cccc(S(=O)(=O)N2CCCCC2)c1)c1cncc(Br)c1`, the inhibition is 20.6%.
The value for `CSc1ccccc1C(=O)Nc1cccc(C(C)=O)c1` was 0.31%; that for `O=C(Nc1ccccc1Cl)O/N=C(/c1ccccc1)c1ccccn1` was 60.2% (active).
As to `COc1cccc(/C=N/Nc2cc(C)nc(-c3ccccc3O)n2)c1O`, the inhibition is 59% (active).
In the case of `CCC1(C)NC(=O)N(CC(=O)N2CCN(c3cccc(Cl)c3)CC2)C1=O` (configuration not stated) it was 5.53%; in that of `O=S(=O)(Nc1ccccc1N1CCOCC1)c1ccc(Cl)s1`, 4.55%; in that of `CCOc1ccc(C(=O)Nc2ccc(CN3CCOCC3)cc2)cc1Cl`, -17.1%.
For the molecule `COc1cc2[nH]c(=S)n(Cc3ccc(F)cc3)c(=O)c2cc1OC`, the inhibition is -27%.
On to `COc1ccc(-n2c(-c3ccc(Cl)cc3)n[nH]c2=S)c(OC)c1`, for which the inhibition is 0.97%.
Regarding `COc1cccc2cc(C(=O)N(C)C)c(=O)oc12`, the inhibition is 0.46%.
In the case of `Cc1cccc(NC(=S)N2CCC(C(=O)c3ccc(F)cc3)CC2)c1`, the inhibition was -7.96%.
As to `COc1cc(NC(=O)COc2ccccc2Cl)ccc1NC(=O)C(C)C`, the inhibition was -5.09%.
`O=C(Cc1ccc(Cl)cc1)NC1CCS(=O)(=O)C1` (configuration not stated): the inhibition is -0.04%.
The value for `COC(=O)C(C)N(C#N)c1nc(C)nc(C)n1` (configuration not stated) was -3.55%; that for `O=C1c2ccncc2C(=O)N1C1CCCCC1` was -3.74%; that for `O=C(CN1C(=O)/C(=C\c2ccccc2F)SC1=S)Nc1nc2ccccc2s1` was 29.6%.
With `Cc1cc(C)n2c(Nc3c(C)cccc3C)c(CCc3ccccc3)nc2n1`, the inhibition is -5.1%.
In the case of `O=C(COC(=O)CCc1nc2ccccc2c(=O)[nH]1)Nc1ccc(N2CCOCC2)cc1` it was -0.73%.
With `CC12CCC(=O)C=C1CCC1C2C(O)CC2(C)C1CCC2(O)C(O)CO` (configuration not stated), the inhibition is 8.15%.
Consider `Cc1ccc2c(Cl)c(C(=O)NCCCn3ccnc3)sc2c1`, for which the inhibition is -11.3%.
For the molecule `CC(C)(C)n1ncc2c(=O)n(Cc3c(Cl)cccc3Br)cnc21`, the inhibition is 3.93%.
Take `Cc1ccnc(N2C(=O)c3ccccc3C2Nc2ccc3c(c2)OCCO3)c1` (configuration not stated): the inhibition is 61.2% (active).
For the molecule `CC(C)(C)c1ccc(C(=O)NCC(=O)OCN2C(=O)c3ccccc3C2=O)cc1`, the inhibition was -8.88%.
With `COc1cc2c(C(=O)O)c(C)n(C)c2c2ccccc12`, the inhibition is 14%.
The value for `CCCCN1C(=O)CC(N2CCOCC2)C1=O` (configuration not stated) was -9.74%.
`O=C(Nc1ccc2c(c1)OCCO2)C(C1CC1)N1CCC(Cc2ccccc2)CC1` (configuration not stated): the inhibition is -6.47%.
For the molecule `CC1CN/C(=C\C(=O)c2ccc(Br)cc2)C(=O)N1` (configuration not stated), the inhibition was 62.2% (active).
The value for `N#CCCN(C(=S)Nc1ccc(Cl)c(Cl)c1)C1CCCCC1` was 7.89%; that for `Cc1cccc(NC(=O)CCN2CC(C)CC(C)C2)c1` (configuration not stated) was -9.11%; that for `CC(C)CN(CC(C)C)CC(O)CN(c1ccccc1)S(=O)(=O)c1ccccc1[N+](=O)[O-]` (configuration not stated) was 16%.
For the molecule `CC1(C)OC(=O)C2=C(C[C@@H](C3CCCCC3)O[C@@H]2c2ccc(Cl)cc2)O1`, the inhibition is -5.53%.
Turning to `CS(=O)(=O)N(Cc1ccccc1)c1ccc(C(=O)NN=C2CCCCCC2)cc1`, the inhibition was -6.55%.
Take `Cc1cc(S(=O)(=O)N2CCOCC2)ccc1OCC(=O)Nc1cccc(C(F)(F)F)c1`: the inhibition was 21.1%.
Take `CC(=O)c1ccc(N2Cc3ccccc3C2)cc1`: the inhibition was 50.8% (active).
For the molecule `O=C(NNC(=O)c1ccc(-n2cncn2)c([N+](=O)[O-])c1)c1ccccc1`, the inhibition was 2.77%.
As to `C=CCN(CC=C)C(=O)CN1C(=O)c2ccccc2C1=O`, the inhibition is 15.1%.
In the case of `Cc1cccc2nc(CSc3nc4[nH]ncc4c(=O)n3-c3cccc(Cl)c3)cc(=O)n12` it was 68.9% (active).
`C(=N\Nc1ccc2ccccc2n1)/c1ccc2c(c1)OCO2`: the inhibition is 86.3% (active).
`Cc1ccc(OCC(=O)Nc2ccc(NC(=O)c3cccs3)cc2)c(C)c1`: the inhibition is -68.7%.
In the case of `CCOc1ccc(C(=O)NC(=S)Nc2ccc(NC(=O)C(C)C)cc2)cc1[N+](=O)[O-]` it was 3.3%; in that of `CC(C)C[C@H](CO)Nc1nc(N(C)c2cccc(Cl)c2)c2ncn(C(C)C)c2n1`, -0.23%.
